FUS yeast rescue: qHTS for Suppressors of FUS Proteinopathy: Primary screen using FUS-linked yeast assay. S. cerevisiae FUS-expressing, growth rescue, OD600, 24 h. Potency, µM (titrated, usually from 76.6 µM), actives largely listed as activators. actives 0.24% (n = 390,000). AID 1347120, 2019;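 also: plate controls were DMSO vehicle for no effect and reference control for full effect; nearly all actives have a fitted effect of over 55% in size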
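Quantitative HTS measuring growth restoration of FUS-toxic yeast. Galactose-induced cells (OD 0.005) were exposed 24hr at 30C to compounds at several concentrations, then absorbance at 600 nm was recorded.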
TDP-43 yeast inh: qHTS of TDP-43 Inhibitors; TDP-43 expressing yeast growth rescue, BacTiter-Glo, 24 h; Potency, µM (doses to about 46.1 µM), for inactives: at the highest dose growth rescue (activation), hits mostly activators; actives 1.8% (n = 410,000); AID 652104, 2013; also: % of control where 0% means no effect; nearly all actives have a fitted effect of over 50% in size
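Cell-based yeast growth screen: TDP-43 expression induced in galactose, inoculum OD600=0.02 after raffinose pregrowth to mid-log. Read-out BacTiter-Glo luminescence at 24 hr, 30 deg C; inhibition of toxicity seen as signal increase.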
aSyn rescue: qHTS of alpha-syn Inhibitors; Yeast expressing alpha-synuclein, growth rescue, BacTiter-Glo, 24 h; AID 652106, 2013; actives 0.14% (n = 370,000); Potency, µM (doses to about 46.1 µM), for inactives: top-dose growth rescue (activation), hits mostly activators; also: % of control where 0% means no effect; nearly all actives have a fitted effect of over 65% in size
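Rescue of yeast growth: cells expressing toxic alpha-synuclein, induced in galactose at OD600 0.02, incubated with compound 24 h at 30 C. ATP luminescence quantified growth; inhibitors of toxicity appear as activators.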
Abeta rescue: qHTS for compounds that reverse cellular toxicity of Amyloid beta (A-beta) peptide in yeast: Primary Screen. yeast expressing A-beta42, growth rescue, OD600, 48 h; response scale: 0% DMSO, 100% iron-clioquinol control. actives 0.063% (n = 410,000). Potency, µM (highest dose often 46.1 µM), usual class: activators. AID 1347071, 2019; also: nearly all actives have a fitted effect of over 55% in size
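Yeast growth medium received pinned compounds, then yeast cells expressing toxic A-beta were added; plates incubated at 30 C for 48 hr. Growth read as absorbance at 600 nm, normalized to DMSO and equimolar FeCl3 plus clioquinol controls.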
* = called active by the depositor; i = inactive; ? = inconclusive; . = not tested or not shown; ! = not active in a repeat. Sampled rows, rich in hits. Any-hit rate of the full collection: about 2.1%. Calls follow the shape of the dose curve; as a rule, active = well fitted curve in the direction sought with a large enough effect; inconclusive = small, poorly fitted or top-dose-only effect, or another doubt; inactive = no such curve, though single readings can be large; an effect the other way counts as inactive or inconclusive. Potency is read from the fitted curve at half-maximal effect.

SMILES	FUS yeast rescue	TDP-43 yeast inh	aSyn rescue	Abeta rescue
COC(=O)N1C(=O)[C@](CC(C)C)(c2ccccc2)N1C(=O)OC	i	?	0%	i
COc1cc(OC)c(C(=O)C=Cc2ccc(OC)c(OC)c2)c(OC)c1	i	-10%	12%	i
O=C(NCCc1ccc(F)cc1)c1cc(=O)c2ccccc2o1	i	22µM*	14%	i
Cc1ccsc1-c1nc(CSCC(=O)N2CCN(c3ccccc3)CC2)c(C)o1	i	13µM*	16%	i
CCCOc1ccc(N2C(=O)CC(N3CCN(c4ccccc4OC)CC3)C2=O)cc1 (stereo unspecified)	i	25µM*	?	i
O=[N+]([O-])c1cccc(C(=Nc2ccccc2)NO)c1	i	-3%	8%	i
CCn1nc(C)c2c(-c3ccccc3)cc(=O)n(C(C)C(=O)NCc3ccc(C)cc3)c21 (stereo unspecified)	?	5%	.	i
COc1ccccc1CNS(=O)(=O)c1ccc(Br)s1	i	13µM*	10%	i
COC(=O)c1ccc(Cn2ccc3ccc(-c4ccc5ccn(Cc6ccc(OC)cc6)c5c4)cc32)cc1	i	.	.	.
Cc1ccc(NC(=O)Cn2ncn3c(cc4ccccc43)c2=O)c(C)c1	32µM*!	12%	0%	i
CCCCC(=O)NNC(=S)NC(=O)CCC	i	-4%	25µM*	?
COc1ccc(-c2csc(C(C)(NC(C)=O)c3ccc(OC)cc3)n2)cc1 (stereo unspecified)	i	?	-21%	i
Clc1ccccc1-c1ccc(/C=N/n2cnnc2)o1	i	11µM*	6%	i
Cc1ccc(OCCn2cc(C(=O)c3ccco3)c3ccccc32)cc1C	i	12%	.	i
Cc1c(C(=O)NCCSCc2c(F)cccc2Cl)cnn1-c1ccc(Cl)cc1	i	20µM*	-1%	i
C[n+]1cccc(Br)c1	.	.	-1%	.
O=c1cc(-c2c(O)c3ccccc3n(Cc3ccccc3)c2=O)[nH][nH]1	?	-3%	3%	i
COc1ccc(-n2c(=O)c3c4c(sc3n(CC(=O)N3CCCCC3C)c2=O)CCC4)c(OC)c1 (stereo unspecified)	i	12%	.	i
Cc1cccc(Cc2c(C)nc3nc(SCc4ccccc4F)nn3c2C)c1	i	-5%	.	i
O=C(COC(=O)c1ccc2ncsc2c1)NCc1cccc(Cl)c1	i	28µM*	8%	i
Clc1ccc(SCNc2ccccc2Cl)cc1	i	-8%	-17%	i
O=C(Nc1ccc(Br)cc1)c1ccc2ncsc2c1	i	3.2µM*	-6%	i
O=c1c2ccc([N+](=O)[O-])cc2ncn1CCOc1ccc(Cl)cc1	i	25µM*	7%	i
O=C1c2ccsc2SCCN1Cc1ccc(F)cc1	i	?	?	i
Nc1nc2c(s1)COc1ccccc1-2	i	-59%	-35%	i
COc1ccc(OC)c(NC(=O)c2cc(-c3ccc(F)cc3OC(C)C)n[nH]2)c1	?	22µM*	-8%	i
COc1ccc(Nc2nc(-c3cccc(OC)c3O)nc3ccccc23)cc1	?	18µM*	3%	i
OC[C@@H]1[C@@H](c2ccccc2)C(c2cccc(Cl)c2)=NN1c1ccccc1	?	-80%	-69%	i
